Source: PubChem (National Center for Advancing Translational Sciences (NCATS))
HP1b chromo inh = HP1-beta chromodomain-methylated histone interaction inhibition. hit rate 0.56% among 390,000. Potency, µM (doses to about 114 µM), actives largely listed as inhibitors. AlphaScreen HP1-beta / biotin-H3K9me3 peptide binding. P83916; further: nearly all actives have a fitted effect of over 70% in size
Target sequence (P83916 whole entry, looked up): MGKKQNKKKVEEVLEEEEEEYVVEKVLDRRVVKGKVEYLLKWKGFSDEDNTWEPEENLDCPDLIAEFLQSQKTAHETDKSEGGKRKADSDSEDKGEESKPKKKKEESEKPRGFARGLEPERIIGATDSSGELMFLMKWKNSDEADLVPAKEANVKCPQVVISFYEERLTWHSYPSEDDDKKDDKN
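HP1-beta protein (50 nM final) preincubated 30 min at room temperature with biotinylated H3(1-18)K9me3 peptide (50 nM) in PBS pH 7.4, 0.01% Tween-20, then compound added for 30 min. AlphaScreen streptavidin donor/nickel chelate acceptor beads (10 ug/mL final), 30 min dark, luminescence read.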
JMJD2A Tudor inh = inhibitors of human JMJD2A Tudor domain. hit rate 4.4% among 390,000. O75164. Potency, µM (doses to about 114 µM), actives largely listed as inhibitors. AlphaScreen JMJD2A-Tudor / H3K4me3 peptide binding; further: nearly all actives have a fitted effect of over 50% in size
PI5P4K alpha inh = PI5P4K alpha (human) kinase inhibition. PI5P4Kalpha enzyme, ADP-Glo luminescence, 60 min; active compounds read low. max response, %. hit rate 1.2% among 330,000. P48426; active means max response of -50% or lower; inconclusive means between -30% and -50%; inactive means -30% or higher; further: value at the top dose of about 77 µM
Target sequence (P48426 whole entry, looked up): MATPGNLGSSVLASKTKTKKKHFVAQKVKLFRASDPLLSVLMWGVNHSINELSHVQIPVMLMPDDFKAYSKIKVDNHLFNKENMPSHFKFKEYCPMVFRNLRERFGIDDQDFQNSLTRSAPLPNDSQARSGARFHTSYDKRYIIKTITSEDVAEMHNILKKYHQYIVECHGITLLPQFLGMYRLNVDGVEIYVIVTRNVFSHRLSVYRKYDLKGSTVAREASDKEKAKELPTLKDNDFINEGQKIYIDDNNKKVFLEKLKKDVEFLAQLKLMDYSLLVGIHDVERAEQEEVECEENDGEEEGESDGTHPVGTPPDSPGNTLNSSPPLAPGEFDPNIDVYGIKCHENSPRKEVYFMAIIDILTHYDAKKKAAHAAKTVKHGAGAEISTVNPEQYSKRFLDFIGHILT
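Quantitative HTS of the MLSMR library against PI5P4Kalpha with substrate. ATP added last at 5 microM final; room temperature, 60 minutes. Remaining ATP depleted, ADP converted and read as luminescence.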
G9a block = G9a (human) methyltransferase inhibition. AID 504332. G9a H3K9 monomethylation, AlphaScreen, 2 h. hit rate 8.8% among 350,000. Q96KQ7. Potency, µM (titrated, usually from 102 µM), hits mostly inhibitors; further: nearly all actives have a fitted effect of over 75% in size
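Chemiluminescent proximity detection of H3K9 monomethylation, read after 10 min bead incubation in the dark. Reaction: 20 nM G9a, 500 nM biotin-H3K9 peptide, 20 uM SAM cofactor, 2 h, room temperature, following 15 min enzyme-compound preincubation.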
PLK1 PBD block = blocks phosphopeptide binding to human PLK1 polo-box domain. hit rate 2.8% among 360,000. P53350. Potency, µM, hits mostly inhibitors. AID 720504. Plk1 PBD binding of FITC phosphopeptide, fluorescence polarization; further: series mostly up to about 57 µM; nearly all actives have a fitted effect of over 65% in size
BAZ2B inh = blocks human BAZ2B; Potency, µM (top dose mostly 114 µM), usual class: inhibitors; AlphaScreen BAZ2B-H3K14Ac peptide displacement; hit rate 4.4% among 360,000; further: nearly all actives have a fitted effect of over 60% in size
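Complex of BAZ2B and biotin-H3K14Ac (50 nM apiece) forms over 30 min at RT, then faces library compounds up to 110 uM for another 30 min; AlphaScreen beads added, 20 min dark incubation, luminescence read.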
Each line names hits and unclear results; the compound was inactive in the other large screens. This is a sample that favours compounds with a hit; in the whole collection about 12% have one here. Unless noted, the call rests on the fitted dose curve; in most records, active means well fitted curve in the direction sought with a large enough effect; inconclusive means small, poorly fitted or top-dose-only effect, or another doubt; inactive means no such curve, though single readings can be large; an effect the other way counts as inactive or inconclusive.

Cc1nc(SCc2ccc(O)c([N+](=O)[O-])c2)n[nH]1	JMJD2A Tudor inh inconclusive, G9a block 6.3µM
O=c1nc(SCc2ccccc2Cl)nc(-c2ccc(Cl)cc2)[nH]1	PLK1 PBD block inconclusive
Cc1ccc(N(C)S(=O)(=O)c2ccc3c(c2)CCC(=O)N3)cc1C	none (no result: HP1b chromo inh, PI5P4K alpha inh, G9a block, PLK1 PBD block, BAZ2B inh)
CCOc1ccc(CCNC(=O)CCCc2nnc3n(CC(C)C)c(=O)c4sccc4n23)cc1	none (no result: PI5P4K alpha inh, PLK1 PBD block)
CSCCC(NC(=O)c1ccccc1Cl)C(=O)Nc1ccncc1 (configuration not stated)	G9a block 40µM
COc1ccc(/C=N/NC(=O)c2cc(O)c(O)c(O)c2)cc1Cn1cc([N+](=O)[O-])cn1	HP1b chromo inh inconclusive, JMJD2A Tudor inh 10µM, PI5P4K alpha inh -58.6, G9a block 14.1µM, PLK1 PBD block inconclusive, BAZ2B inh 10µM
Cc1nc2c(C(=O)NCc3ccccc3Cl)c[nH]n2c(=O)c1Cl	G9a block 16µM, PLK1 PBD block 30µM (no result: PI5P4K alpha inh)
CC(C)n1cnc2c(NCc3ccccc3)cc(N[C@H](C)CO)cc21	HP1b chromo inh inconclusive, JMJD2A Tudor inh 56µM (no result: G9a block, BAZ2B inh)
CCCCn1c(N)c(N(CC)C(=O)CSCC(=O)Nc2ccc(OC)cc2)c(=O)[nH]c1=O	G9a block 50µM
O=C(N/N=C/C=C\c1ccco1)c1cccnc1	G9a block 28µM
COc1cccc(CNC(=O)CCc2nnc3n(CC(C)C)c(=O)c4ccccc4n23)c1	none (no result: PI5P4K alpha inh, PLK1 PBD block)
Oc1ccc(/C=C\c2cc(O)cc(O)c2)cc1	none (no result: HP1b chromo inh, JMJD2A Tudor inh, PI5P4K alpha inh, PLK1 PBD block, BAZ2B inh)
CC(C)C(NC(=O)/C(=C\c1ccco1)NC(=O)c1ccco1)C(=O)O (configuration not stated)	JMJD2A Tudor inh inconclusive, G9a block 40µM
Cc1ccc(-n2c(C)cc(=O)cc2C)c(C)c1	none
Cc1cc(N2CCC(C)CC2)nc2ccc(NC(=O)/C=C/c3cccc(Cl)c3)cc12	none (no result: PI5P4K alpha inh, PLK1 PBD block)
CCS(=O)(=O)c1cccc(C(=O)N2CCN(c3nc4c(C)ccc(Cl)c4s3)CC2)c1	none (no result: PI5P4K alpha inh, PLK1 PBD block)
Cn1c(CNC(=O)C(Cc2ccccc2)NC(=O)c2cccc(F)c2)cc(=O)n(C)c1=O (configuration not stated)	PLK1 PBD block 27µM
O=C(NCc1noc2ccccc12)Nc1ccc(F)cc1F	none (no result: PI5P4K alpha inh, PLK1 PBD block)
CC(=O)Oc1ccc(-c2cc3ccc(OC(C)=O)cc3oc2=O)cc1	none (no result: G9a block, BAZ2B inh)
O=[N+]([O-])c1ccc(COc2ccccc2/C=N/O)cc1	none
COC(=O)c1ccc([C@H]2Nc3ccc(S(=O)(=O)Nc4ccc(C)cc4)cc3[C@H]3C=CC[C@H]32)cc1	JMJD2A Tudor inh inconclusive, G9a block 3.5µM, BAZ2B inh inconclusive (no result: PI5P4K alpha inh, PLK1 PBD block)
CC(C)c1ccc(NS(=O)(=O)c2ccc3nc(-c4ccccc4)[nH]c3c2)cc1	none (no result: PI5P4K alpha inh, PLK1 PBD block)
Cc1cccc(NC(=S)N/C(=N/S(=O)(=O)c2ccccc2)c2ccccc2)c1	G9a block inconclusive, PLK1 PBD block 24µM
Nc1nonc1-n1nnc(C(=O)N/N=C/c2cccc(Cl)c2)c1CN1CCCCCC1	none (no result: G9a block, BAZ2B inh)
CC(C)C1Cc2c(C#N)c(N)sc(=S)c2CO1 (configuration not stated)	HP1b chromo inh inconclusive, JMJD2A Tudor inh 50µM, G9a block 7.9µM, PLK1 PBD block inconclusive, BAZ2B inh inconclusive
Cc1cc(C)cc(NC(=O)c2cccc(N3CCCS3(=O)=O)c2)c1	none (no result: PI5P4K alpha inh, PLK1 PBD block)
COc1ccc(NC(=O)N(C)C[C@H]2Oc3ccc(NS(=O)(=O)c4cccs4)cc3C(=O)N([C@@H](C)CO)C[C@@H]2C)cc1	none (no result: G9a block, BAZ2B inh)
Cc1ccc(C)c(NC(=O)CN(C)S(=O)(=O)c2cccc3nsnc23)c1	none (no result: PI5P4K alpha inh, PLK1 PBD block, BAZ2B inh)
COc1ccc(CC(=O)NCC2CCCN(Cc3cc(OC)cc(OC)c3)C2)cc1 (configuration not stated)	none (no result: G9a block)
O=C(O)/C=C\C(=O)Nc1ccc(Oc2ccccc2)cc1	G9a block inconclusive (no result: PI5P4K alpha inh)
CN(C)c1ccc(/C=C/c2cc[n+]([O-])cc2)cc1	G9a block 50µM (no result: HP1b chromo inh, JMJD2A Tudor inh, PI5P4K alpha inh, PLK1 PBD block)
Cc1ccccc1/C=N/Nc1ccc(Cl)nn1	G9a block 10µM
CC1(C)CC2CC(C)(CN2Cc2c(O)ccc3ccccc23)C1 (configuration not stated)	G9a block 10µM, PLK1 PBD block inconclusive
O=C(CSc1nnc(SCc2ccc(Cl)cc2)s1)N/N=C/c1c[nH]c2ccccc12	JMJD2A Tudor inh 89µM, G9a block inconclusive, BAZ2B inh 35µM
Clc1ccc(/C=N/N2CCCCC2)cc1	JMJD2A Tudor inh 50µM
c1cc(SSc2ccncc2)ccn1	HP1b chromo inh inconclusive, JMJD2A Tudor inh 14.1µM, PI5P4K alpha inh -70.5, G9a block 0.562µM, PLK1 PBD block 1.89µM, BAZ2B inh inconclusive
CCOc1ccccc1NC(=O)C(C)Sc1nc2c(c(=O)[nH]1)CCCC2 (configuration not stated)	G9a block inconclusive (no result: PI5P4K alpha inh, PLK1 PBD block)
CCN(CC(=O)Nc1c(F)cccc1F)C(=O)Cc1ccc2c(c1)CCC2	HP1b chromo inh inconclusive, G9a block 10µM, PLK1 PBD block 17µM
N#Cc1nccnc1S(=O)(=O)c1cccs1	G9a block 4µM, PLK1 PBD block 27µM
Cc1cc(C)c(NC(=O)c2cc(C)nc3c2c(C)nn3-c2cccc(F)c2)c(C)c1	none (no result: PI5P4K alpha inh, PLK1 PBD block)
O=C1CCCC(O)=C1C(C#Cc1ccccc1)C1=C(O)CCCC1=O	HP1b chromo inh inconclusive, JMJD2A Tudor inh 15.8µM, PI5P4K alpha inh inconclusive, G9a block 0.891µM, PLK1 PBD block 2.38µM
CCN1C(=O)c2cccc3c(N)ccc(c23)C1=O	G9a block 50µM, PLK1 PBD block 3µM
O=C(CCCOc1ccc(Br)cc1)NNC(=O)c1ccncc1	G9a block inconclusive
CCOC(=O)c1c(NC(=O)c2ccn(CC)n2)sc2c1CCCC2	none (no result: PI5P4K alpha inh)
COC(=O)c1ccccc1NC(=O)c1ccc2nccnc2c1	JMJD2A Tudor inh inconclusive, PI5P4K alpha inh inconclusive, BAZ2B inh inconclusive
Cc1ccc(/C=C/C(=O)N2CCN(c3ncccn3)CC2)o1	HP1b chromo inh inconclusive, JMJD2A Tudor inh 28µM, PI5P4K alpha inh inconclusive, G9a block 4µM, PLK1 PBD block 30µM
COc1ccc(CCNS(=O)(=O)c2cc(-c3cc(C)no3)ccc2OC)cc1OC	none (no result: PI5P4K alpha inh, PLK1 PBD block)
Cc1ccc(N2CC(C(=O)Nc3nnc(SCc4cccnc4)s3)CC2=O)cc1 (configuration not stated)	G9a block 16µM
CCOc1cc2[nH]c(=O)n(Cc3ccc(C(=O)N4CCN(c5ccccc5)CC4)cc3)c(=O)c2cc1OCC	none (no result: PI5P4K alpha inh, PLK1 PBD block)
O=C(Nc1ccc2cn[nH]c2c1)c1ccccc1F	none
C=CCNC(=O)/C(C#N)=C/c1c(N2CCN(c3ccccc3)CC2)nc2c(C)cccn2c1=O	none
Cc1ccc(Cn2ccnc2SCC(=O)Nc2nc3ccccc3s2)cc1	JMJD2A Tudor inh inconclusive, G9a block inconclusive, BAZ2B inh inconclusive (no result: PI5P4K alpha inh, PLK1 PBD block)
COc1ccc(Nc2cc3n(c(=O)n2)CCc2cc(OC)c(OC)cc2-3)cc1	JMJD2A Tudor inh inconclusive
COC(=O)c1ccccc1S(=O)(=O)Nc1ccc2cn[nH]c2c1	G9a block 45µM
